The nature of test [1]: optical density shifts of acrAB sulA E. coli – strain DRC41, OD650, 48 h, E. coli filamentation inducer project, primary screen (AID 1152).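 Also: E. coli MC1000 strain DRC41 lacking acrAB efflux pump and sulA.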 The following applies: higher = more signal, called active from +8 up or from −8 down.
Test [2] is described as follows: probe aLefty1 binding on compound microarray – biochemical, small-molecule microarray, 635/667 nm fluorescence, primary screen (AID 1153).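 Also: score merges spot fluorescence with signal-to-noise ratio from the scanned slide images.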 The following applies: higher = more signal.
The nature of test [3]: plasmodial surface anion channel blockers, osmotic lysis – cell-based, P. falciparum Indochina, OD700, 1 h, primary screen (AID 1154). The following applies: P. falciparum Indochina infected RBC osmotic lysis, higher = more signal, called active from +8 up or from −8 down.
Test [4] is described as follows: plasmodial surface anion channel blockers, osmotic lysis – cell-based, P. falciparum Indochina, OD700, 2 h, primary screen (AID 1155).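 Also: lysis reports solute entry through the parasite surface anion channel PSAC.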 The following applies: P. falciparum Indochina infected erythrocytes, higher = more signal, called active from +8 up or from −8 down.
A short description of test [5]: changes in parasitized red cell lysis, either direction – P. falciparum Indochina, OD700, 3 h, PSAC antagonist project, primary screen (AID 1156). Particulars: P. falciparum-infected erythrocytes, osmotic lysis, higher = more signal, called active from +8 up or from −8 down.
The nature of test [6]: plasmodial surface anion channel blockers, osmotic lysis – cell-based, P. falciparum Indochina, OD700, 18 h, primary screen (AID 1157). The following applies: P. falciparum Indochina infected erythrocytes, osmotic lysis OD700, 18 h; higher = more signal, called active from +8 up or from −8 down.
Test [7] can be described thus: S6 kinase pathway phospho-S6 level changes – cell-based, A549, cytoblot, luminescence, serum-stimulated, primary screen (AID 1158).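 Also: serum-stimulated A549 lung adenocarcinoma cells; signal is phosphorylated S6 detected by cytoblot immunostaining with HRP secondary.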 Particulars: 5 h, higher = more signal.
The target in test [8] is NADPH oxidase 2 (Homo sapiens) (UniProt P04839). Kind of test: compounds shifting NOX2 Amplex Red fluorescence – cell-based, HEK293-NOX2, PMA-stimulated, NOX inhibitor project, primary screen (AID 1159). Also: test concentration not given here. The following applies: 45 min, higher = more signal, called active from +8 up or from −8 down.
NADPH oxidase 2 (Homo sapiens), sequence (P04839 whole entry, looked up): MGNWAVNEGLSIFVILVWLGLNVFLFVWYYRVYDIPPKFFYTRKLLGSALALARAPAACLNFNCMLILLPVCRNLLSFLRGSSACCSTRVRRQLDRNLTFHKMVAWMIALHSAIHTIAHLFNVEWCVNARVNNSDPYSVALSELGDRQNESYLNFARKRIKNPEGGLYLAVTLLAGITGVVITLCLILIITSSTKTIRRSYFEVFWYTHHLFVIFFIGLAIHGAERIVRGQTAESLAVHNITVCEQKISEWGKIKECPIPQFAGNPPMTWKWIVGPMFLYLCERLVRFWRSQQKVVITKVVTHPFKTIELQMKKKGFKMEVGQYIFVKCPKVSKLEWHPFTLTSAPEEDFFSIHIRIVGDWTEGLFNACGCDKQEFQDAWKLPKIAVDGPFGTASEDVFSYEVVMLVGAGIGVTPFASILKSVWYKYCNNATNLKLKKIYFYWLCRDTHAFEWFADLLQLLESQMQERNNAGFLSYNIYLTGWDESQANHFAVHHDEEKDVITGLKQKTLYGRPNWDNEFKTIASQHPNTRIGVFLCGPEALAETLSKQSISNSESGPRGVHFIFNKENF
The target of test [9] is NADPH oxidase 4 (Homo sapiens) (UniProt Q9NPH5). The test is described as follows: compounds shifting NOX4 Amplex Red fluorescence – cell-based, HEK293-NOX4, tetracycline-induced, NOX inhibitor project, primary screen (AID 1160). Particulars: HEK293-NOX4, Amplex Red H2O2 fluorescence, 45 min; higher = more signal, called active from +8 up or from −8 down.
NADPH oxidase 4 (Homo sapiens), sequence (Q9NPH5 whole entry, looked up): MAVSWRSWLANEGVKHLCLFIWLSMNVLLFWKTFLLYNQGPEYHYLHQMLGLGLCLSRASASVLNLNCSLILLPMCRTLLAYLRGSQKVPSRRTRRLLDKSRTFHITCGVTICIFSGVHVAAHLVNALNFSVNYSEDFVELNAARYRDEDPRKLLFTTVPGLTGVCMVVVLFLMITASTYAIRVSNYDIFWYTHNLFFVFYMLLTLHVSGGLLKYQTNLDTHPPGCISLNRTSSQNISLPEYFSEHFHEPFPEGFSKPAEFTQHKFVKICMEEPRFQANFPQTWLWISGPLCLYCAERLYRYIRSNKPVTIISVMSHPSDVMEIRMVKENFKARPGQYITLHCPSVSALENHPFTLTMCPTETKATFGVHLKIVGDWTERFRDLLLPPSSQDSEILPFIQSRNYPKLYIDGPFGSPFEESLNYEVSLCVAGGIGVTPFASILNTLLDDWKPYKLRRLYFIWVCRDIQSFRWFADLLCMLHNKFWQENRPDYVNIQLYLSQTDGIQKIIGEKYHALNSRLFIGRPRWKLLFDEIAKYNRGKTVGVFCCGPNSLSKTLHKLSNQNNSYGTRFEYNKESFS
Test [10] deals with NADPH oxidase 5 (Homo sapiens) (UniProt Q96PH1). Kind of test: compounds shifting NOX5 Amplex Red fluorescence – cell-based, HEK293-NOX5, NOX inhibitor project, primary screen (AID 1161). The following applies: HEK293-NOX5, ionomycin, 45 min, higher = more signal.
NADPH oxidase 5 (Homo sapiens), sequence (Q96PH1 whole entry, looked up): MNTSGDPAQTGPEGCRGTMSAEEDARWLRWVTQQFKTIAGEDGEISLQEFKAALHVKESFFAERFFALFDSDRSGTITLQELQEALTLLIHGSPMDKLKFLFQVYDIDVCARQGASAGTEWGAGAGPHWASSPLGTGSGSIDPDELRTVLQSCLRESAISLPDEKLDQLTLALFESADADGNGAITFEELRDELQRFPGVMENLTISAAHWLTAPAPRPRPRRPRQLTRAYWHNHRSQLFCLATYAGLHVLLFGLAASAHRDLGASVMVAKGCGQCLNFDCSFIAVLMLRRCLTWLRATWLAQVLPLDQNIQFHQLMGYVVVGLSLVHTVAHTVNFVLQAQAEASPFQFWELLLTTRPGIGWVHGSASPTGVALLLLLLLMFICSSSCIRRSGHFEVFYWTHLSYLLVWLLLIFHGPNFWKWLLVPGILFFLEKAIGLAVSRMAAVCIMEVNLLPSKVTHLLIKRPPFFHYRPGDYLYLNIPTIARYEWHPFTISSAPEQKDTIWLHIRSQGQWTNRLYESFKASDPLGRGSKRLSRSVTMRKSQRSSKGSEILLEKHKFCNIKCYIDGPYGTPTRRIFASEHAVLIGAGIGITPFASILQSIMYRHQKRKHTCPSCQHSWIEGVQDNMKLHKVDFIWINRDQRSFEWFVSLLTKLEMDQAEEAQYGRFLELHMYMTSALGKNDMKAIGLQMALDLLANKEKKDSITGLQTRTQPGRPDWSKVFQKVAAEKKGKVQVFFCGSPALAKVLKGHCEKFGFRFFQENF
A short description of test [11]: compound effects on lung adenocarcinoma cell viability – A549, calcein-AM fluorescence, 48 h, basal, profiling panel (AID 1162). Also: test concentration not given here. Particulars: higher = more signal.
Test [12] is described as follows: compound effects on differentiated 3T3-L1 adipocyte viability – cell-based, 3T3-L1 adipocytes, calcein-AM fluorescence, 48 h, basal, profiling panel (AID 1163). Also: test concentration not given here. Particulars: 3T3-L1 adipocytes viability, higher = more signal.
Test [13] can be described thus: compound effects on hepatocellular carcinoma cell viability – HepG2, calcein-AM fluorescence, 48 h, basal, profiling panel (AID 1164). Also: test concentration not given here. The following applies: higher = more signal.
Test [14] can be described thus: compound effects on multiple myeloma cell viability – MM1S, calcein-AM fluorescence, 48 h, basal, profiling panel (AID 1165).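 Also: viability of MM1S multiple myeloma cells under basal unstimulated conditions; test concentration not given here.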 The following applies: higher = more signal.
The nature of test [15]: calcein-AM signal in unstimulated myeloma cells – cell-based, calcein-AM fluorescence, 48 h, PK04 Diversity Set, profiling panel (AID 1166).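 Also: cells grown under basal conditions without added stimulus; test concentration not given here.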 The following applies: RPMI8226 myeloma viability, higher = more signal.
The nature of test [16]: JC-1 mitochondrial signal, unstimulated HepG2 cells – cell-based, JC-1 fluorescence, 24 h, 100 nL compound, profiling panel (AID 1167). Also: test concentration not given here. Particulars: HepG2 mitochondrial potential, higher = more signal.
A short description of test [17]: JC-1 mitochondrial signal, unstimulated adipocytes – cell-based, JC-1 fluorescence, 3T3-L1 adipocytes, 24 h, 100 nL compound, profiling panel (AID 1168). Also: test concentration not given here. The following applies: JC-1 mitochondrial fluorescence, higher = more signal, called active from +8 up or from −8 down.
Test [18] can be described thus: JC-1 mitochondrial signal, unstimulated myeloma cells – cell-based, JC-1 fluorescence, RPMI8226, 24 h, 100 nL compound, profiling panel (AID 1169). Also: test concentration not given here. Particulars: JC-1 mitochondrial potential fluorescence, higher = more signal.
A short description of test [19]: JC-1 mitochondrial signal, unstimulated MM1S myeloma – cell-based, JC-1 fluorescence, 24 h, 100 nL compound, profiling panel (AID 1170). Also: test concentration not given here. Particulars: MM1S mitochondrial potential, higher = more signal.
Test [20] can be described thus: resazurin metabolic signal in A549 cells – cell-based, resazurin fluorescence, 24 h, PK04 Diversity Set, profiling panel (AID 1171). Also: test concentration not given here. The following applies: A549 viability, higher = more signal, called active from +8 up or from −8 down.

Each structure is given as a SMILES string. Calls of active or inactive are those of the source.

As for `NC(=O)NCC#Cc1ccc2c(c1)[C@]1(C(=O)N2)[C@H](c2ccc(O)cc2)N2[C@H](c3ccccc3)[C@H](c3ccccc3)OC(=O)[C@H]2[C@@H]1C(=O)Nc1nc2ccccc2s1`, the z-score in test [1] was 0.589 (inactive); in test [3], 3.28 (inactive); in test [4], 2.86 (inactive); in [5], 0.904 (inactive); in [6], 2.09 (inactive); in test [7], 0.0298. Besides, the z-score in test [8] is 0.0666 (inactive); in test [9], -1.01 (inactive); in [10], 0.17; in test [11], 0.421; in [12], 1.17; in [13], 0.157. In addition, the z-score was -0.168 in [14]; 0.496 in test [15]; -3.24 in test [16]; 0.352 (inactive) in test [17]; -1.16 in [18]; -2.12 in [19]. In addition, the z-score in test [20] was 0.754 (inactive). The same compound yielded a composite z-score in test [2] of 0.127.
With `CC=CC(O)C1C=CC2C(=O)N(c3ccccc3)C(=O)C2N1Nc1ccc([N+](=O)[O-])cc1` (stereo not given), the z-score in test [1] is -1 (inactive); in test [3], 8.61 (active); in test [4], 1.61 (inactive); in test [5] it was 0.457 (inactive); in test [6], 0.876 (inactive); in [7] it was -0.701. For the same compound, the z-score was -0.095 (inactive) in [8]; -1.91 (inactive) in test [9]; -0.909 in test [10]; -0.972 in test [11]; -1.3 in test [12]; 0.196 in test [13]. The z-score in [14] is 0.459; in test [15], 0.471; in test [16] it was -0.653; in test [17], 0.207 (inactive); in test [18], 0.592; in [19], -1.01. Moreover, the z-score in test [20] was -0.0977 (inactive). The compound further showed a composite z-score in test [2] of 0.0378.
As for `C=CCN1C(=O)[C@@]2(CCC(=O)OC(C)(C)C)N=C(c3ccc(OCCCO)cc3)O[C@H]2c2ccccc21`, the z-score is 0.46 (inactive) in test [1]; 36.7 (active) in [3]; 36.3 (active) in test [4]; 3.79 (inactive) in test [5]; 13.2 (active) in test [6]; 0.0444 in [7]. Further, the z-score is -2.82 (inactive) in [8]; 0.413 (inactive) in [9]; -0.917 in test [10]; -1.22 in test [11]; 0.28 in test [12]; -2.35 in test [13]. In addition, the z-score is -3.59 in [14]; -3.97 in test [15]; -1.62 in test [16]; 2.8 (inactive) in test [17]; -1.19 in test [18]; -2.57 in [19]. The z-score in test [20] was -1.66 (inactive). The same compound registered a composite z-score in test [2] of 0.466.
For the compound `CCCN1C(=O)[C@]2(Cc3ccccc3)N=C(c3ccc(OCCCO)cc3)O[C@@H]2c2ccccc21`, the z-score in test [1] is 0.655 (inactive); in [3], 34 (active); in test [4], 27.2 (active); in test [5], 1.25 (inactive); in [6], 4.25 (inactive); in test [7], 1.56. For the same compound, the z-score was -2.25 (inactive) in [8]; 0.187 (inactive) in test [9]; -1.27 in test [10]; 0.0649 in test [11]; 0.932 in [12]; -1.26 in [13]. For the same compound, the z-score is -1.26 in test [14]; -4.03 in [15]; 0.596 in [16]; 2.77 (inactive) in [17]; -1.21 in test [18]; -1.1 in test [19]. Also, the z-score in test [20] was -0.593 (inactive). In test [2], the composite z-score was 0.268.
With `COC(=O)Cn1c(C(=O)N2CCCC2)cc2c1C[C@H]1CN(C(=O)c3ccccc3)[C@@](Cc3ccc(F)cc3)(C(=O)OC)[C@@H]21`, the z-score was -0.246 (inactive) in test [1]; 1.32 (inactive) in [3]; -0.428 (inactive) in test [4]; -0.865 (inactive) in test [5]; -1.71 (inactive) in [6]; 3.59 in [7]. Also, the z-score in [8] is 0.215 (inactive); in test [9], 1.31 (inactive); in test [10], -1.46; in test [11], 1.13; in test [12], 0.0791; in [13] it was 0.476. Further, the z-score was -0.297 in test [14]; 0.63 in test [15]; 0.669 in test [16]; -1.47 (inactive) in test [17]; -0.135 in test [18]; -1.68 in test [19]. Further, the z-score in [20] was -0.581 (inactive). Besides, the composite z-score in test [2] is -0.041.
With `COCC(=C=CC[C@H](O)c1ccc(OCCO)cc1)C[C@H](O)COCc1ccccc1`, the z-score in test [1] was 1.19 (inactive); in test [3], 16.5 (active); in test [4], 1.61 (inactive); in test [5], 0.103 (inactive); in [6], -0.749 (inactive); in [7], 0.974. Also, the z-score in [8] was -1.6 (inactive); in test [9], -0.65 (inactive); in test [10] it was -2.52; in test [11] it was 0.542; in test [12], 1.24; in test [13] it was 0.115. Moreover, the z-score is -0.26 in test [14]; 0.249 in test [15]; 1.07 in [16]; -0.801 (inactive) in test [17]; -0.245 in [18]; -0.748 in test [19]. Also, in test [20], the z-score is 0.925 (inactive). The same compound displayed a composite z-score in [2] of 0.179.
With `COc1ccc(NC(=O)O[C@H]2[C@H](OC(=O)Nc3ccc4c(c3)OCO4)[C@@H](OC(=O)Nc3ccc4c(c3)OCO4)[C@@H](OC)O[C@@H]2CO)cc1`, the z-score was 0.898 (inactive) in test [1]; 5.81 (inactive) in test [3]; 1.13 (inactive) in [4]; 0.081 (inactive) in [5]; 0.521 (inactive) in test [6]; -0.182 in test [7]. Besides, the z-score in [8] is -3.33 (inactive); in [9] it was -0.666 (inactive); in test [10], -2.16; in [11], -1.11; in test [12] it was -0.0868; in test [13], -1.67. In addition, the z-score in [14] is -1.44; in test [15], -0.7; in test [16], 0.818; in test [17], 0.533 (inactive); in [18] it was -0.628; in test [19], -0.786. Further, in test [20], the z-score was 0.441 (inactive). Moreover, the composite z-score in test [2] worked out at 0.33.
As to `COc1cc(CO)cc(I)c1O[C@H]1C=C(C(=O)NCCO)C[C@@H](N(CC2CCCCC2)C(=O)c2ccc(C(F)(F)F)cc2)[C@@H]1O`, the z-score in test [1] is 1.76 (inactive); in test [3], 1.05 (inactive); in [4], 0.447 (inactive); in [5], 1.69 (inactive); in test [6], 0.329 (inactive); in test [7] it was 0.597. The z-score is -0.363 (inactive) in test [8]; 0.916 (inactive) in test [9]; 0.686 in test [10]; 0.608 in test [11]; -0.535 in test [12]; 1.42 in [13]. Also, the z-score was 0.639 in [14]; -0.189 in test [15]; 0.214 in test [16]; -0.0651 (inactive) in test [17]; -1.09 in test [18]; -0.337 in test [19]. Further, the z-score in [20] is 0.126 (inactive). Moreover, the composite z-score in [2] was -0.0547.
Turning to `COc1ccc([Si](C)(C)[C@H]2[C@H](CCn3cc([C@H](O)c4ccccc4)nn3)O[C@@]3(C(=O)N(Cc4ccc(N5CCOC5=O)cc4)c4ccccc43)[C@@H]2C)cc1`, the z-score in test [1] is -0.0796 (inactive); in test [3], 31.9 (active); in [4] it was 31.7 (active); in test [5], 1.99 (inactive); in test [6] it was 3.2 (inactive); in test [7] it was -0.532. Also, the z-score in test [8] is 0.308 (inactive); in test [9] it was 2.85 (inactive); in test [10], 2.08; in test [11], 1.33; in test [12], 0.805; in [13], 1.15. The z-score was -1.45 in test [14]; 0.142 in test [15]; 0.858 in test [16]; 0.174 (inactive) in [17]; 0.157 in [18]; 0.113 in test [19]. For the same compound, the z-score in test [20] is -0.265 (inactive). Also, the composite z-score in test [2] is -0.147.

These data come from PubChem BioAssay.
